Tg IFNy HTS = blocks Toxoplasma gondii growth in the presence of IFN-gamma | activity change, negative = inhibition, % (no concentration beside the values) | AID 1259416 | 69,000 tested, 3.8% active | Toxoplasma gondii growth in IFN-gamma-treated host cells; active compounds read low; in the data active means activity change below about -70%, passing the limit was not always enough;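 further: host cells are HeLa cells infected with Toxoplasma gondii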
Numbers stand for hits. Only a selection was taken, and hits are over-represented in it overall.

`COc1ccc(C[C@H]2CN(C(=O)c3ccnn3C)CC[C@H]2OC)cc1` gave Tg IFNy HTS inactive.
CO[C@H]1CN(C)C(=O)c2cc(NS(=O)(=O)c3cccc(Cl)c3)ccc2OC[C@H](C)NC[C@H]1C was read as Tg IFNy HTS -86.
Screening CC1=NN(C)C(=O)/C1=N\OC(=O)c1ccc(Cl)cc1 returned Tg IFNy HTS inactive.
For COc1ccccc1CNC(=O)CC1N=C2c3ccccc3N=C(SCc3cccc(F)c3)N2C1=O (stereo not given) the results were Tg IFNy HTS inactive.
Screening CNC(=O)Cc1nc2ccccc2n1CC(=O)Nc1ccc2c(c1)N(C)CCC2 returned Tg IFNy HTS inactive.
For c1ccc(CCc2n[nH]c(COc3ccc4c(c3)OCO4)n2)cc1 the results were Tg IFNy HTS inactive.
`CCCc1ccc(C(=O)N2Cc3c(CN4CCCCC4)nn(C)c3C2)cc1` gave Tg IFNy HTS -79.
For CCc1ccc(S(=O)(=O)N2CCC3(CCCN(Cc4c(C)noc4C)C3)C2)cc1 (stereo not given) the results were Tg IFNy HTS -71.8.
Screening O=C(c1ccc2c(c1)OCO2)N1CCc2c([nH]c3ccccc23)C1c1ccc(F)cc1 (stereo not given) returned Tg IFNy HTS -109.
Screening CCC(=O)NCCc1csc(-c2cccc(F)c2)n1 returned Tg IFNy HTS inactive.
For Clc1cccc(-c2nnc(-c3nc(NCCC4=CCCCC4)c4ccccc4n3)o2)c1 the results were Tg IFNy HTS -83.
Screening CN(CC(=O)Nc1cccnc1)S(=O)(=O)c1ccc(Cl)cc1 returned Tg IFNy HTS inactive.
`CCOc1ccc(-c2nc3c(s2)CN(C(=O)Nc2ccc(C)cc2)CC3)cc1` gave Tg IFNy HTS inactive.
COCc1cc(CN2CCCN(c3ccccc3)CC2)ccc1OC was read as Tg IFNy HTS inactive.
Screening CN1CC(c2cc(N(C)C)nc(C3CCN(S(=O)(=O)c4ccccc4)CC3)n2)CC1=O (stereo not given) returned Tg IFNy HTS inactive.
`CCN1CCC2(CN(Cc3cccnc3)CC23CCN(C(=O)N2CCCC2)CC3)C1=O` (stereo not given) gave Tg IFNy HTS inactive.
Screening CC(NCCc1ccc(O)cc1)C(O)c1ccc(O)cc1 (stereo not given) returned Tg IFNy HTS inactive.
CCN1CCC2(CN(Cc3cccnc3)CC23CCN(C(=O)Nc2ccccc2)CC3)C1=O (stereo not given) was read as Tg IFNy HTS inactive.
`CC1(C)C2CC[C@]3(C)C(C(=O)C=C4[C@H]5C[C@@](C)(C(=O)O)CC[C@]5(C)CC[C@]43C)[C@@]2(C)CC[C@@H]1O` (stereo not given in full) gave Tg IFNy HTS inactive.
For COc1ccc(S(=O)(=O)Nc2ccc3c(c2)C(=O)N([C@H](C)CO)C[C@H](C)[C@H](CN(C)S(=O)(=O)c2ccc(Cl)cc2)OCCCC[C@@H](C)O3)cc1 the results were Tg IFNy HTS inactive.
`CS(=O)(=O)NCC1OCCc2cn(CC3CC3)nc21` (stereo not given) gave Tg IFNy HTS inactive.
For OCc1noc2c1CN(Cc1ccccn1)CC2 the results were Tg IFNy HTS inactive.
For COCCN1CCO[C@H]2CCN(C(=O)c3sccc3C)C[C@H]21 the results were Tg IFNy HTS inactive.
Screening COc1cccc(CNC(=O)N2CCC(c3nc(C(=O)N4CCOCC4)c(C)o3)CC2)c1 returned Tg IFNy HTS inactive.
For CCC(=O)Nc1c(C)ccc2nsnc12 the results were Tg IFNy HTS inactive.
Screening COc1ccc(-c2nc(C(=O)NC(C)CN3CCOCC3)cs2)cc1 (stereo not given) returned Tg IFNy HTS inactive.
Screening COc1ccc(Cl)cc1C(=O)Nc1ccc(-c2nc(Cn3cc(C)cn3)c(C)o2)cc1 returned Tg IFNy HTS inactive.
`COc1ccc(CN2CC3C[C@@H]4CC2C[C@H](C3)C4)cc1C(=O)O` gave Tg IFNy HTS inactive.
`COc1ccc(-c2[nH]c3ncccc3c2CN2CCC(O)(c3ccccc3C)CC2)cc1` gave Tg IFNy HTS -98.
For CCOC(=O)c1nc(N(C)c2ccccc2CC)c2ccccc2n1 the results were Tg IFNy HTS inactive.
CCN1C(=O)CCc2cc(NC(=O)c3ccsc3)ccc21 was read as Tg IFNy HTS inactive.
For Cc1cccc(Nc2nc(-c3nnc(-c4ccccc4)o3)nc3ccccc23)c1 the results were Tg IFNy HTS inactive.
`COc1cccc(-c2cccc(C3CCCN(C(=O)c4scnc4C)C3)n2)c1` (stereo not given) gave Tg IFNy HTS inactive.
COc1cc(N2CCC(N3CCN(C)CC3)CC2)ccc1Nc1ncc(Cl)c(Nc2ccccc2S(=O)(=O)C(C)C)n1 was read as Tg IFNy HTS -83.1.
For COc1cc(CCC(=O)N2CCC3(CC2)CN(C(C)=O)c2ccccc2N3)on1 the results were Tg IFNy HTS inactive.
COc1ccc(CN(C)C[C@@H]2OCCCC[C@@H](C)Oc3ccc(NC(=O)C4CCCCC4)cc3C(=O)N([C@@H](C)CO)C[C@H]2C)cc1 was read as Tg IFNy HTS inactive.
Cc1nc(C2CCNCC2)cc(N2CCOc3ccccc3C2)n1 was read as Tg IFNy HTS inactive.
For CCN1C(=O)CCc2cc(NC(=O)CC(C)C)ccc21 the results were Tg IFNy HTS inactive.
Cc1nc(N)sc1-c1ccnc(Nc2ccc(N3CCOCC3)cc2)n1 was read as Tg IFNy HTS -79.4.
CCN(CC)CCCNC(=O)c1ccc2ccc(N3CCC(C)CC3)n2c1 was read as Tg IFNy HTS inactive.

Compound activity from PubChem.
